Measured values: PubChem BioAssay (NCATS)
For part of these data: Results with a measured potency or affinity are listed apart. Calls of active or inactive are those of the source. Starred links: 1 amine or outer side, 2 acyl side, 3 side chain; linkers in the order of their positions; H or OH if unused. Positions of bridges follow the written chain, without caps; N, C: chain ends. Non-standard residues stand in square brackets, D forms with d. Residues, ends and D or L forms follow the SMILES beside them. ξ: configuration not given here. *: point of attachment. ΔAla(3-NHCONH2) = NC(=O)NC=C(N)C(=O)O; X1 = NC1=NCCC(C(N[*:1])C(=O)[*:2])N1; ξβ3hOrn = NCCCC(N)CC(=O)*; Dap = NC[CH](N)C(=O)O

Experiments:
[1] = Ebola virus entry assay, green fluorescence channel
[2] = Ebola virus entry assay, ratio channel readout
[3] = Ebola virus entry assay, green channel fluorescence
[4] = Ebola virus entry assay, blue channel fluorescence
[5] = Ebola virus entry assay, reporter ratio channel; AC50: Channel type: primary unless noted; outcome: Channel type: primary unless noted
[6] = Ebola virus entry assay, blue channel (ratio component)
[7] = Ebola virus entry reporter assay, green channel fluorescence
[8] = Ebola virus entry cell assay, ratio channel
[9] = Ebola virus entry assay, blue channel fluorescence; remark: listed apart in the source
[10] = Ebola virus entry assay, ratio channel

Measured: AC50

CCCNC(=O)NS(=O)(=O)c1ccc(Cl)cc1
inactive: [1] | [2] | [3] | [4] | [5] | [6] | [7] | [8]

NCCCC(N)CC(=O)NCC1NC(=O)C(CO)NC(=O)C(N)CNC(=O)C(C2CCN=C(N)N2)NC(=O)C(=CNC(N)=O)NC1=O (stereo not drawn) (H-[Dap]S[Dap](ξβ3hOrn)[ΔAla(3-NHCONH2)][X1]; lactam 1-C; configuration not given here)
inactive: [1] | [2] | [3] | [4] | [5] | [6] | [7] | [8]

CC(C(=O)O)c1cccc(C(=O)c2ccccc2)c1 (stereo not drawn)
inactive: [1] | [9] | [3] | [4] | [5] | [6] | [8]

NCC(CC(=O)O)c1ccc(Cl)cc1 (stereo not drawn)
inactive: [1] | [2] | [4] | [5] | [6] | [7] | [8]

Cn1cc[nH]c1=S
inactive: [1] | [9] | [10] | [3] | [4] | [5] | [6] | [7] | [8]

NCCCC(O)(P(=O)(O)O)P(=O)(O)O
inactive: [1] | [2] | [5] inactive [Channel type: confirmation] | [6]
active: [8] 3.98 µM

C[C@]12CC[C@H]3[C@@H](CCC4=CC(=O)CC[C@@H]43)[C@@H]1CC[C@@H]2OC(=O)CCc1ccccc1
inactive: [1] | [2] | [3] | [5] | [6] | [7] | [8]

COC(=O)[C@@H]1CC2=CC(=O)CC[C@]2(C)[C@@]23O[C@@H]2C[C@@]2(C)[C@@H](CC[C@@]24CCC(=O)O4)[C@H]13
inactive: [1] | [2] | [3] | [4] | [5] | [6] | [7] | [8]

CC(C)(C(=O)O)c1ccc(C(O)CCCN2CCC(C(O)(c3ccccc3)c3ccccc3)CC2)cc1 (stereo not drawn)
inactive: [1] | [2] | [3] | [4] | [5] | [6] | [7] | [8]

CN[C@H]1CC[C@@H](c2ccc(Cl)c(Cl)c2)c2ccccc21
inactive: [1]
active: [9] 2 µM | [10] 1.58 µM | [5] 1.58 µM

Cc1cn[nH]c1
inactive: [1] | [2] | [4] | [5] | [6] | [7] | [8]

CC(C)NC[C@@H](O)COc1ccc(CC(N)=O)cc1
inactive: [1] | [2] | [3] | [4] | [5] | [6] | [7] | [8]

Cc1cccc(Nc2ccncc2S(=O)(=O)NC(=O)NC(C)C)c1
inactive: [1] | [2] | [3] | [4] | [5] | [6] | [8]

CCCCS(=O)(=O)N[C@@H](Cc1ccc(OCCCCC2CCNCC2)cc1)C(=O)O
inactive: [1] | [2] | [3] | [4] | [5] | [6] | [7] | [8]

O=C(O)COCCN1CCN(C(c2ccccc2)c2ccc(Cl)cc2)CC1 (stereo not drawn)
inactive: [1] | [2] | [3] | [4] | [5] | [6] | [7] | [8]

C[C@@H](O)[C@H]1C(=O)N2C(C(=O)O)=C(S[C@@H]3CN[C@H](C(=O)N(C)C)C3)[C@H](C)[C@H]12
inactive: [1] | [2] | [3] | [4] | [5] | [6] | [7] | [8]

C[C@H]1[C@H](NC(=O)/C(=N/OC(C)(C)C(=O)O)c2csc(N)n2)C(=O)N1S(=O)(=O)O (stereo in doubt)
inactive: [1] | [10] | [3] | [4] | [5] | [6] | [7] | [8]

CCC[C@H](N[C@@H](C)C(=O)N1[C@H](C(=O)O)C[C@@H]2CCCC[C@@H]21)C(=O)OCC
inactive: [1] | [9] | [10] | [3] | [4] | [5] | [6] | [8]

NC(=O)OCC(COC(N)=O)c1ccccc1
inactive: [1] | [2] | [3] | [5] | [6] | [7] | [8]

CC(C)(C)C(=O)OCOP(=O)(COCCn1cnc2c(N)ncnc21)OCOC(=O)C(C)(C)C
inactive: [1] | [2] | [3] | [4] | [5] | [6] | [7] | [8]

CCOC(=O)c1ncn2c1CN(C)C(=O)c1cc(F)ccc1-2
inactive: [1] | [9] | [10] | [3] | [4] | [5] | [6] | [7] | [8]

N[C@@H]1CONC1=O
inactive: [1] | [2] | [3] | [4] | [5] | [6] | [8]

CCCC(CCC)C(=O)O
inactive: [1] | [2] | [3] | [5] | [6] | [7] | [8]

O=C1CCc2ccc(OCCCCN3CCN(c4cccc(Cl)c4Cl)CC3)cc2N1
inactive: [1] | [2] | [3] | [5] | [6]
active: [8] 14.1 µM

Cc1ccc(-c2nc3ccc(C)cn3c2CC(=O)N(C)C)cc1
inactive: [1] | [2] | [3] | [4] | [5] | [6] | [7] | [8]

CN(C)/N=N/c1nc[nH]c1C(N)=O
inactive: [1] | [2] | [3] | [4] | [5] | [6] | [8]

NC(=O)N1c2ccccc2CC(=O)c2ccccc21
inactive: [1] | [9] | [3] | [4] | [5] | [6] | [7] | [8]

CC(C)CC(N(C)C)C1(c2ccc(Cl)cc2)CCC1 (stereo not drawn)
inactive: [1] | [2] | [3] | [4] | [5] | [6] | [8]

CCCN(CCC)CCc1cccc2c1CC(=O)N2
inactive: [1] | [2] | [3] | [4] | [5] | [6] | [8]

CCCCc1oc2ccccc2c1C(=O)c1cc(I)c(OCCN(CC)CC)c(I)c1
inactive: [1]
active: [9] 3.55 µM | [10] 2.82 µM | [5] 2.82 µM

COc1ccccc1OCC(O)COC(N)=O (stereo not drawn)
inactive: [1] | [2] | [3] | [4] | [5] | [6] | [8]

CC1Cc2ccccc2N1NC(=O)c1ccc(Cl)c(S(N)(=O)=O)c1 (stereo not drawn)
inactive: [1] | [2] | [3] | [4] | [5] | [6] | [8]

O=C(O)C1(C(=O)O)CCC1.[NH2-].[NH2-].[Pt+2]
inactive: [1] | [2] | [3] | [4] | [5] | [8]

NCC(O)c1ccc(O)cc1 (stereo not drawn)
inactive: [9] | [10] | [3] | [5] | [6]

O=c1[nH]cnc2c1ncn2[C@H]1CC[C@@H](CO)O1
inactive: [1] | [3] | [4] | [5] | [6] | [7] | [8]

COc1ccc(Cc2nccc3cc(OC)c(OC)cc23)cc1OC
inactive: [9] | [10] | [3] | [5] | [6]

CN(C)CCc1ccc(O)cc1
inactive: [9] | [10] | [3] | [5] | [6]

Oc1ccccc1-c1ccccc1
inactive: [9] | [10] | [3] | [5]

Cc1[nH]cnc1CN1CCc2c(c3ccccc3n2C)C1=O
inactive: [2] | [9] | [10] | [3] | [4] | [5] | [6] | [7] | [8]
